# From PubChem
# The sample as a whole holds a higher share of hits than the screen did.
# HT1080 IDH1KD tx: toxicity to HT-1080 IDH1 knockdown cells (counter line); actives 2% (n = 360,000); HT-1080 IDH1 knockdown viability, ATP luminescence, 48 h; Potency, µM (series often up to 46.1 µM), without a hit: at the top dose activity, negative = toxicity, most hits filed as cytotoxic; AID 686971;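 also: potency is read from the fitted curve at half-maximal effect; 0% = DMSO wells and -100% = cell-free medium wells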
#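 Viability of IDH1-knockdown HT-1080 fibrosarcoma cells was assessed by CellTiter-Glo after 48 h at 37 °C with titrated compound; concentration-effect curves were classified by fit quality and response size.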
# IL1B secr inh: inhibitors of inflammasome signaling (IL-1 beta secretion); THP-1 LPS/ATP IL-1B secretion, AlphaLISA, 16 h; active compounds read low; activity change, % at 57.5 µM; actives 4.7% (n = 360,000); in the data active = activity change below about -50%; inconclusive = mostly about -30% to -49%
#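 THP-1 cells pretreated 1 hr with compounds (up to 57.5 uM final), then stimulated with LPS (250 ng/mL final) plus ATP (1.25 mM final); secreted IL-1B measured by AlphaLISA after 16 hr, decreased signal indicating inhibition.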
# DT40 TDP1 no CPT: qHTS for Inhibitors of human tyrosyl-DNA phosphodiesterase 1 (TDP1): qHTS in cells in absence of CPT | DT40 Tdp1-/- hTDP1 cells, no CPT, ATP luminescence, 48 h | Potency, µM (titrated, usually from 46.2 µM), without a hit: at the highest dose activity change, negative = growth inhibition, usual class: inhibitors | actives 15% (n = 420,000); also: potency is read from the fitted curve at half-maximal effect; nearly all actives have a fitted effect of over 55% in size
#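 Seeded 400 DT40-hTDP1 cells/well (vehicle DMSO, no 20 nM CPT); pinned compounds; ≥48 hr at 37 °C; CellTiter-Glo luminescence as viability measure.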
# HT1080-NT tox: kills 2HG-producing HT-1080-NT fibrosarcoma cells | Potency, µM (series often up to 46.1 µM), inactives show top-dose activity, negative = less viability, hits mostly cytotoxic | actives 1.6% (n = 360,000) | HT-1080-NT fibrosarcoma viability, CellTiter-Glo ATP luminescence, 48 h;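 also: NT is the 2HG producing partner of a matched IDH1 knockdown line; potency is read from the fitted curve at half-maximal effect; 0% = DMSO-treated cells and -100% = media-only wells without cells; nearly all actives have a fitted effect of over 55% in size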
#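 750 cells/well, RPMI + 5% FBS; 2 h settle, compound pin-transfer, 48 h at 37 degrees C. CellTiter-Glo 10 min RT, luminescence. Normalized to DMSO and media-only wells.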
# ALOX12 inh: inhibitors of human 12S-lipoxygenase ALOX12; P18054; Potency, µM (highest dose often 108 µM), inactives show at the top dose activity change, negative = inhibition, usual class: inhibitors; actives 1.1% (n = 580,000); purified 12hLO, xylenol orange hydroperoxide absorbance; also: potency is read from the fitted curve at half-maximal effect
# Target sequence (P18054 whole entry, looked up): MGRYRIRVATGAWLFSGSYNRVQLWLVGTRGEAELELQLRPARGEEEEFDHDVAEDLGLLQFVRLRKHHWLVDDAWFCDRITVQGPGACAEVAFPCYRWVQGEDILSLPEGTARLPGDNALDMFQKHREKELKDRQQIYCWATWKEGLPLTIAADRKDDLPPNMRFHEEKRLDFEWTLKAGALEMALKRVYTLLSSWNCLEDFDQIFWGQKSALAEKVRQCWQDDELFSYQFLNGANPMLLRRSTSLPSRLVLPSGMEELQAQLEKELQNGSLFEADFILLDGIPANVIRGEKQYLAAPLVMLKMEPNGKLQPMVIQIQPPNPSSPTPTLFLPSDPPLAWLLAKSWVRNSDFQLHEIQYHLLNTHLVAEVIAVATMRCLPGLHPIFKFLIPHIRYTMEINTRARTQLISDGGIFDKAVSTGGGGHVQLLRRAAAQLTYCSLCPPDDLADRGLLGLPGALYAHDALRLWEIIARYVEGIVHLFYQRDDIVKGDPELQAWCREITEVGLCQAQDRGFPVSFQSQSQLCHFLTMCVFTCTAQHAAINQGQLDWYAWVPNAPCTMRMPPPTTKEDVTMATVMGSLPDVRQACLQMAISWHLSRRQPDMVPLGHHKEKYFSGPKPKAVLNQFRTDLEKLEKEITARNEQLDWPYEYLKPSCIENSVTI
#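 Hydroperoxide product was detected by ferrous iron/xylenol orange as the 573 to 405 nm absorbance ratio. Arachidonic acid at 40 uM (final) was turned over for 30 min at room temperature by 150 nM human 12hLO, pH 7.0 Hepes buffer, after 15 min compound preincubation.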
# TDP1 cell CPT: growth inhibition of DT40 Tdp1-/-;hTDP1 cells with camptothecin (screen for TDP1 inhibitors); chicken DT40 Tdp1-/-;hTDP1 cells + 20 nM CPT, ATP luminescence, 48 h; Potency, µM (titrated, usually from 46.2 µM), for the others: at the highest dose activity change, negative = growth inhibition, most hits filed as inhibitors; actives 12% (n = 420,000); also: potency is read from the fitted curve at half-maximal effect; nearly all actives have a fitted effect of over 55% in size
#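 Chicken DT40 Tdp1-/- cells complemented with human TDP1, 400 cells/well, exposed to compounds plus 20 nM camptothecin for at least 48 h at 37 C; viability read as ATP content by CellTiter-Glo luminescence.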
# * hit, by the source's call; ? = inconclusive; . = not tested or not shown; ! = not active in a repeat; [ ] = remark or other dose. Unless noted, calls follow the shape of the dose curve; as a rule, active = well fitted curve in the direction sought with a large enough effect; inconclusive = small, poorly fitted or top-dose-only effect, or another doubt; inactive = no such curve, though single readings can be large; an effect the other way counts as inactive or inconclusive. Unless noted, % is scaled to controls: 0 for no effect and ±100 for the full control effect.
SMILES,HT1080 IDH1KD tx,IL1B secr inh,DT40 TDP1 no CPT,HT1080-NT tox,ALOX12 inh,TDP1 cell CPT
O=C(Nc1cccc(N2C(=O)C=CC2=O)c1)c1cccs1,.,.,.,.,35µM*,.
CCOC(=O)c1[nH]c2ccc(OCC)cc2c1NC(=O)CN1CCC2(CC1)OCCO2,-7%,-14,?,-1%,338%,?
COc1ccc(C(=O)N2CCC3(CC2)N(c2ccccc2)C(=O)CS3(=O)=O)cc1,.,.,.,.,1%,.
CCNC(=S)Nc1ccc(N(c2ccccc2)C(C)C)cc1,?,-20,21µM*,?,4%,26µM*
CCOC(=O)c1[nH]c2ccccc2c1NC(=O)CC(C)C,1%,-14,2%,0%,3%,-4%
O=C(N/N=C(\c1ccccc1)c1cccnc1)c1ccc(O)cc1,8%,-12,13%,5%,-9%,-17%
N#C/C(=C\c1c[nH]c2ccccc12)C(=O)NC1CCCC1,2%,0,16µM*,-15%,-4%,16µM*
N#CCCn1cc(C=C(C#N)C#N)c(-c2ccc(Cl)cc2)n1,-7%,-28,?,-13%,-22%,16µM*
CC(C)(C)c1nc(SCC(=O)N2CCCC2)c2ccccc2n1,-1%,-18,16µM*,1%,6%,21µM*
COc1ccccc1CNS(=O)(=O)c1ccc2c(c1)CCCN2C(C)=O,5%,43,-25%,-1%,13%,-2%
CSc1ccccc1C(=O)Nc1ccc(F)cc1,.,.,.,.,-7%,.
COc1ccc(S(=O)(=O)N2CCCC2C(=O)Nc2nnc(-c3cccnc3)s2)cc1 (stereo not drawn),12%,29,-29%,-2%,40µM*,-29%
Cn1c(-c2ccc(C(C)(C)C)cc2)n[nH]c1=S,-2%,15,?,-12%,?,?
COCc1ccc(C(=O)NC(C)c2ccc(F)cc2F)cc1 (stereo not drawn),.,.,.,.,-21%,.
Cc1nc(-c2cccnc2)[nH]c(=O)c1CC(=O)N(C)C(C)C(C)(C)C (stereo not drawn),.,.,.,.,0%,.
O=C(Nc1ncc(Cc2ccc(Cl)cc2)s1)c1ccc2c(c1)CC(c1ccccc1)OC2=O (stereo not drawn),.,.,7.3µM*,.,11%,4.6µM*
Cc1c(C(=O)NC2=NCCS2)sc2cccc(F)c12,.,.,.,.,1%,.
Cc1cccc(NC(=O)c2cccc([N+](=O)[O-])c2O)c1C,?,5,13µM*,?,?,16µM*
Cc1ccc(-c2nc3ccc(Br)cn3c2Cc2cccc(F)c2)cc1,?,-25,?,?,?,16µM*
CN(C(=O)c1cc(S(=O)(=O)N2CCc3ccccc32)cn1C)C1CCCCC1,-17%,-3,18µM*,-2%,-1%,21µM*
Cc1cccc(CSCC(=O)N2CCCC2)c1,.,.,.,.,1%,.
CCCCC1OC23CCCCC2C(C#N)(C(=N)O3)C1(C#N)C#N (stereo not drawn),3%,-10,7.3µM*,1%,-6%,7.3µM*
CCc1cccc2c(C(O)c3c[nH]c4ccccc34)c[nH]c12 (stereo not drawn),.,.,11µM*,.,.,4.5µM*
CCOC(=O)c1c(CSc2ccc(CC)cc2)oc2ccc(O)c(CN(C)C)c12,21µM*,-101*,7.3µM*,?,?,8.2µM*
O=C(Nc1ccc2nc(SCC(=O)N3CCc4ccccc43)sc2c1)c1ccc(Cl)cc1,.,.,12µM*,.,-5%,9.2µM*
SMILES,HT1080 IDH1KD tx,IL1B secr inh,DT40 TDP1 no CPT,HT1080-NT tox,ALOX12 inh,TDP1 cell CPT
CCn1c(NCc2cccc(Cl)c2)nc2ccccc21,.,.,23µM*,.,-21%,?
COc1ccc(C(=O)NCc2nnc(SCC(=O)Nc3nnc(C)s3)o2)cc1OC,2%,20,-12%,10%,7%[57.4 µM],-8%
CN(N=Cc1ccccc1)C(=S)Nc1ccccc1,9%,44,12µM*,-1%,?,-76%
CN(C)C[C@@H]1CN(c2ncccn2)C[C@H]1NC(=O)c1ccccc1Cl,.,.,.,.,14%,.
CC(C)CCNC(=O)C1CCN(C(=O)CCc2ncc(-c3c(F)cccc3F)o2)CC1,.,.,.,.,-29%,.
Fc1ccc(-c2cc3nc(-c4ccccc4)cc(N4CCN(CCN5CCOCC5)CC4)n3n2)cc1,11%,-74*,7.3µM*,1%,?,12µM*
CC1(CCCCc2ccccc2)COc2ccc(C(=O)Nc3cccnc3)cc2N1 (stereo not drawn),.,.,.,.,18%[176 µM],.
Cn1cccc1/C=N/n1c(-c2ccc(C(C)(C)C)cc2)n[nH]c1=S,-8%[9.24 µM],45,8.2µM*,?,25µM*,8.2µM*
CCOC(=O)C(Cc1cc(C)c(CC(C(=O)OCC)C(=O)OCC)cc1C)C(=O)OCC,.,.,.,.,73%,.
O=C(COc1ccccc1)NC(NC(=S)Nc1ccccc1O)C(Cl)(Cl)Cl (stereo not drawn),?,-4,-28%,-1%,-7%,?
CCCN(C(=O)c1nn(-c2ccc(C)cc2)c(=O)c2c1c1ccccc1n2C)c1ccccc1C,.,.,?,.,-16%,?
CCN1C(=O)/C(=C/C=C2\C=CN(CC)c3ccccc32)SC1=S,14%,-1,16µM*,13%,?,16µM*
COc1ccccc1NC(=O)Nc1ccc(Cc2ccncc2)cc1,-7%,-87*,-3%,0%,-3%,8%
COc1cc(OC)c(-c2nn3c(-c4n[nH]c5c4CCC5)nnc3s2)cc1OC,.,.,11µM*!,.,.,?
COc1ccc(Cc2nnc(Nc3ccccc3)[nH]c2=O)cc1OC,.,.,.,.,-5%,.
N#Cc1c(-c2ccccc2)nc2n(-c3ccccc3)nc(C(=O)Nc3ccccc3)n2c1=O,20%,0,7.3µM*,44%,14%,?
CN1C(=O)C(O)(CC(=O)c2ccccn2)c2cc(Br)ccc21 (stereo not drawn),-21%,86,5.2µM*,?,?,5.8µM*
